Hit rate of the full screen: of about 1,600 compounds, fewer than 10 were called active. Inconclusive results (about 48%) are left out.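 Rule for the calls: active = Normal-ribosome green reporter loss at least double humanized-ribosome red reporter loss, with overall culture growth inhibition under a set limit; inconclusive = no clear call, values can overlap the other calls; inactive = the rest.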 Only a sample is shown. Potency and affinity values are given separately.
Assay: growth inhibition of wild-type GFP E. coli, H38-humanized RFP comparator, dose response, H38 mutant RFP vs wild-type GFP, cherry-pick (AID 977630);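 note: wild-type GFP strain mixed equally with humanized-ribosome H38 mutant expressing RFP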
Details: mixed culture, 24 h; series mostly up to 50 µM; activity change, negative = inhibition: at the top concentration

Activity change, negative = inhibition, inactive:
COc1ccccc1-c1noc2ncnc(Nc3cccc(C)c3C)c12 -12.6, Cc1ccc([N+](=O)[O-])c(OCCn2cnc3ccccc32)c1 -3.1, Cc1cc2nc(SCC(=O)O)nc(C)c2cc1C -1.89, COc1ccc(CN2C(=O)CC(Cc3cc(C)cc(C)c3)C2=O)cc1OC (stereo unspecified) -9.75, O=C(CN(c1ccc(F)cc1)S(=O)(=O)c1ccccc1)Nc1ccccc1C(=O)O -16.1, COc1ccc(OC)c(-c2nn(-c3ccccc3)cc2C(=O)N2CCc3ccccc3C2)c1 -1.81, CN(C)c1ccc(-c2nnn(CC(=O)Nc3ccccc3N3CCOCC3)n2)cc1 -7.73, CC(CCc1ccccc1)NC(=O)CCC1CCCC1 (stereo unspecified) -14.9, COc1ccc(-c2nc(C3CCCCC3)no2)cc1OC -8.9, CCC1(C(=O)OC)CCc2c(cc(OC)c3ccccc23)C1=O (stereo unspecified) -1.7, CN(Cc1c(F)cccc1Cl)C(=O)c1ccc(NS(=O)(=O)c2ccc3[nH]c(=O)[nH]c3c2)cc1 1.93, Nc1ccc(C(=O)Nc2ccc3nc(-c4ccncc4)[nH]c3c2)cc1 -4.86, Cc1ccccc1Nc1c(-c2cccnc2)nc2ccc(Br)cn12 3.56, CN(C)S(=O)(=O)c1cccc(C(=O)Nc2ccc(C(=O)Nc3cccc(S(N)(=O)=O)c3)cc2)c1 -13.6, CCN(CC)c1nc(Oc2ccc(C(=O)OC)cc2)nc(N2CCOCC2)n1 -10.1, Cc1nc2ncnn2c(N2CCC(C(=O)NC3CCCC3)CC2)c1Cc1ccccc1 -8.17, CCN(CC(=O)Nc1cccc(S(=O)(=O)N2CCCC2)c1)CC(=O)Nc1ccccc1OC -16.9, COCc1nnc(NC(=O)c2ccc(S(=O)(=O)N3CCCC3)cc2)o1 -9.48, Cc1cccc(N2Cc3ccc(Br)cc3C2)c1 0.636, CCN(CC)S(=O)(=O)c1ccc(N2CCCC2)c(NC(=O)c2ccccc2OC)c1 -11, O=C(Nc1ccc(Nc2ccccc2)cc1)c1ccc(F)cc1 -19.7, Fc1ccc(Br)cc1SCCc1ccncc1 -5.72, CCOC(=O)c1ccc(NC(=O)c2ccc(OC(C)C)c(OC)c2)cc1 -13.1, COc1cccc(NC2=Nc3cccc4cccc2c34)c1 0.034, CS(=O)(=O)N(CC(=O)N1CCc2ccccc2C1)c1cccc(Br)c1 -7.69, CC1Cc2cc(S(=O)(=O)N3CCN(c4cccc(Cl)c4)CC3)ccc2N1C(=O)C1CC1 (stereo unspecified) -7.78, Cn1c(=O)c2c(ncn2CC(O)CNc2ccc(F)cc2)n(C)c1=O (stereo unspecified) -2.9, O=C(NCCCN1CCOCC1)c1sc2cc([N+](=O)[O-])ccc2c1Cl -0.6, CN1OC[C@@H]2CN(C(=O)c3ccco3)[C@H](c3ccc(-c4ccc(C#N)cc4)cc3)C[C@@H]21 -0.137, COCC#Cc1ccc2c(c1)O[C@@H](CN(C)S(=O)(=O)c1cccc(F)c1)[C@@H](C)CN([C@H](C)CO)S2(=O)=O -17.1, O=C(CSCc1cnn(-c2ccccc2)c1-n1cccc1)NCc1cccnc1 4.83, CCOC(=O)C1NN=C(C(=O)c2ccccc2)C1c1ccc(OC)cc1 (stereo unspecified) -0.226, CN1CCN(C(=O)c2cc3nc(-c4ccco4)cc(C(F)(F)F)n3n2)CC1 4.79, Cc1cccc(CN2C(=O)c3ccccc3Sc3ccc(C(=O)NCCN4CCOCC4)cc32)c1 -9.56, S=c1nc(-c2cccc(Br)c2)[nH][nH]1 -17, O=C(Cc1ccc(Br)cc1)Nc1cccc(-c2cn3c(n2)SCC3)c1 -13.7, Cc1cc(SCC(=O)c2cccs2)n2nc(C)c(-c3ccc(Cl)cc3)c2n1 -3.99, CC(C)[C@@H]1CC[C@@H](C)C[C@H]1O 44.4, COc1ccc(-c2cc(C(=O)O)nc3ccc4ccccc4c23)cc1OC -15.7, COc1ccc(C(=O)COc2ccc(F)cc2)c(O)c1 3.67, O=C(O)CC1(CC(=O)Nc2ccc3sccc3c2)CCCCC1 -2.25, CCOC(=O)C(CC)Sc1cc(C)nc2ccc(OC)cc12 (stereo unspecified) -17.8, O=C(NC1CCCCC1)C(c1cccc2ccccc12)n1c(=O)c(-c2ccco2)nc2ccccc21 (stereo unspecified) -2.93, COc1cc(CC(=O)Nc2nc(C)cs2)cc(OC)c1OC -5.62, Cc1cc(NC(=O)c2sc(Nc3ccc(F)c(Cl)c3)nc2N)no1 9.52, COc1cc(OC)cc(-c2nc3ccccc3c(=O)n2OC(=O)c2ccc(C)c(C)c2)c1 10.3, Cn1ccc2cc(-c3ccc4ncnc(NCc5cccs5)c4c3)ccc21 -14.3, Fc1ccccc1C1CCN(Cc2nc(CC3CC3)no2)C1 (stereo unspecified) 0.528, O=C(COc1ccc(Br)cc1)Nc1ccc(C(=O)Nc2ccccc2C(=O)O)cc1 -23.1, C#CCOc1nc(Nc2cccc([N+](=O)[O-])c2)nc(OCC#C)n1 -4.34, OC(COc1ccc(Cl)cc1)CN1CCN(c2ccccn2)CC1 (stereo unspecified) -7.68, Cc1nn(-c2ccc(N3CCCCC3)nn2)c(C)c1CCC(=O)Nc1ccc(F)cc1 15.2, COc1cc2c(cc1OC)C1(C)N(CC2)C(C(C)=O)=NN1c1ccc(Cl)cc1 (stereo unspecified) -11.9, O=C(Nc1ccc(C(F)(F)F)cc1)C1CCN(c2cnccn2)CC1 -7.16, Cc1nn(CC(=O)OCCOc2ccc(Br)cc2)c(C)c1[N+](=O)[O-] -13.8, NS(=O)(=O)c1cccc(NC(=O)COc2ncnc3c2cnn3-c2ccccc2)c1 11.2, c1ccc2c(c1)Nc1cc3ccccc3cc1S2 14.4, CC(C)OC(=O)c1sc2nc(-c3ccccc3)ccc2c1N 6.79, COc1ccc(C2CC(c3ccc(Br)cc3)=NN2C(=O)CN2CCCC2)cc1 (stereo unspecified) -0.841, COc1ccc(CNC(=O)c2nc(S(=O)(=O)Cc3ccccc3)ncc2Cl)cc1 3.47, CCc1nc2ccccc2c(C(=O)OCC(=O)NC(=O)c2cccn2C)c1C 0.218, O=C(Nc1ccccc1N1CCOCC1)C1CCCCN1S(=O)(=O)c1ccccc1 (stereo unspecified) -15.6, CCOc1ccc(NC(=O)CCc2nnc3ccc(N4CCC(C)CC4)nn23)cc1 5.84, Cc1cc(C)cc(NS(=O)(=O)c2c(C(=O)N3CCCCCC3)c(C)n(C)c2C)c1 -5.32, COc1ccc(CN(C)C(=O)c2cc(-c3ccc(OC)c(OC)c3)nc3ccccc23)c(OC)c1 -3.82, CC1(C(=O)NS(=O)(=O)c2cccc(F)c2)CCN1C(=O)C1(c2ccc(Cl)cc2)CCC1 (stereo unspecified) -2.51

— PubChem BioAssay AID977630 (Broad Institute, 2014)
